# From PMC4336329 (PLoS ONE, 2015)
# Among all 310,000 compounds or so, about 14,000 (4.5%) showed an effect of 50% or more. Effects have a minus sign here. Many of the other results were omitted from the sample, so strong results are more common in it than they were.
# Target: human ether-à-go-go-related gene (hERG) potassium channel (human, UniProt Q12809)
# Test: primary screen, population patch clamp on CHO cells stably expressing hERG; higher = less effect of the substance
# 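Further: peak tail current of the secondary pulse compared with the same well before compound.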
# human ether-à-go-go-related gene (hERG) potassium channel, sequence (Q12809 whole entry, looked up): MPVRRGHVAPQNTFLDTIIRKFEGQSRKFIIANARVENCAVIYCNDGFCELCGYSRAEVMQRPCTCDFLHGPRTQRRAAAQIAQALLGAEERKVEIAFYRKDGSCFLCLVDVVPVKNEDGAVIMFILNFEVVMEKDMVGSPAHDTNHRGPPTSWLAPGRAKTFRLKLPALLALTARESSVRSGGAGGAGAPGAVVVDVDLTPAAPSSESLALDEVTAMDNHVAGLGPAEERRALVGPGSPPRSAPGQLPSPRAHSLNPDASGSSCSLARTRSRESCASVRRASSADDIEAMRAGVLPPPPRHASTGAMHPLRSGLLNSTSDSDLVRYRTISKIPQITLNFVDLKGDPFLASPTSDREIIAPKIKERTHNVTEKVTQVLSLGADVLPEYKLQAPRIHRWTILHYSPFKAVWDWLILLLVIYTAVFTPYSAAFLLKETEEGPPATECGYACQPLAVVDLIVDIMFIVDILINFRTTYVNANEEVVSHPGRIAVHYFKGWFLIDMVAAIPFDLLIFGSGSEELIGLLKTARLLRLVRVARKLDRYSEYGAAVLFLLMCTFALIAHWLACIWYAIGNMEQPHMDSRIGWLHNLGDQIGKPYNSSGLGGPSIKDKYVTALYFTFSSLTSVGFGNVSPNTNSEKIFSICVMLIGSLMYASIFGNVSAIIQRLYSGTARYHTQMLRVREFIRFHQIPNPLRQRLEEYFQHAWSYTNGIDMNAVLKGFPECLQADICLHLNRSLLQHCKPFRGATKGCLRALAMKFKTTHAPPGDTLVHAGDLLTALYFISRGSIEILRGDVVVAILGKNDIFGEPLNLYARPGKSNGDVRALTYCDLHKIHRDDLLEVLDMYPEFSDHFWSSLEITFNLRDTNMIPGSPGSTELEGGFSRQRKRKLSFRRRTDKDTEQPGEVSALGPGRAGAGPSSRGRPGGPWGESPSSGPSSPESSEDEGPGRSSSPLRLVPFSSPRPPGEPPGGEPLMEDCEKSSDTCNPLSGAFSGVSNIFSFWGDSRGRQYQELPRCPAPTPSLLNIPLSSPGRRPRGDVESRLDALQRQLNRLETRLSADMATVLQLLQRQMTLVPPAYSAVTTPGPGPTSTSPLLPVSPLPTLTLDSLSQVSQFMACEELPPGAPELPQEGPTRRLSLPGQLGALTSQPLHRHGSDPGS
row,SMILES,"hERG current change (%, negative = inhibition) at 10uM [%]"
1,CCOC(=O)c1[nH]c2ccc(OC)cc2c1NC(=O)CCN1CCN(Cc2ccccc2)CC1,-57.1
2,Cc1nc(N/N=C/c2ccc(Br)cc2)cc(N2CCOCC2)n1,-0.525
3,COc1cccc(C(=O)C2CN(c3ccccc3)CC2c2ccc(Cl)cc2)c1 (centres unmarked),5.04
4,CCOc1ccc2nc(N3CCC(C(=O)N4CCN(c5ncccn5)CC4)CC3)sc2c1,-13.4
5,CCCCN(C)CCN1C(=O)C2C(C(=O)Nc3cccc(OC)c3)C3C=CC2(O3)C1C(=O)NC1CCCCC1C (centres unmarked),-14.7
6,COc1ccc(OC)c(C2=Nn3c(nnc3-c3ccco3)SC2)c1,-12.6
7,COc1cccc(CNc2nc(-c3cccnc3)nc3ccccc23)c1,-15.6
8,COc1ccc(C(CCN2CCOCC2)c2c(OC)cc(OC)c3c(C)cc(=O)oc23)cc1 (centres unmarked),-69.2
9,Nc1nc(CN2CCN(Cc3ccccc3)CC2)nc(Nc2ccc3c(c2)OCCO3)n1,-74.8
10,Cc1ccc(S(=O)(=O)N2CCN(c3ccc(C(=O)N4CCOCC4)cc3[N+](=O)[O-])CC2)cc1,-59
11,COc1ccc(/C=C2\C(=O)NC(=O)N(CCC3=CCCCC3)C2=O)c(OC)c1,24.6
12,CCOC(=O)C1CCCN(C(=O)CNC(=O)c2nn(-c3ccc(OC)c(Cl)c3)c(=O)c3ccccc23)C1 (centres unmarked),-5.66
13,CN(C)CCCNC(=O)c1cc(C(=O)c2ccc(F)cc2)c[nH]1,-68.5
14,C/C(=N/NC(=O)c1ccc(Br)o1)C(C)C,-1.43
15,Cc1ccc(Nc2ncccc2C(N)=O)cc1,19.5
16,O=C(c1ccc(N2CCOCC2)c([N+](=O)[O-])c1)N1CCN(S(=O)(=O)c2cccs2)CC1,-47.3
17,Cc1cc(Nc2ccc3c(c2)OCCO3)c2cc(Cl)ccc2n1.Cl,-52.6
18,CCOC(=O)/C(C#N)=N/Nc1c(S(=O)(=O)Cc2ccco2)csc1C(=O)OC,11.4
19,CN(CC(=O)NC(=O)NCc1ccco1)Cc1nc2ccccc2c(=O)[nH]1,-3.41
20,O=C(c1ccc(Cl)cc1)c1cc(-c2ccccn2)c(N2CCOCC2)s1,-54.9
21,O=C(CCN1C(=O)c2ccccc2C1=O)N1CCN(Cc2ccccc2)CC1,-22.8
22,O=C(NCc1ccc(Cl)cc1)c1ccc(NC(=O)C2CCCO2)cc1 (centres unmarked),13.2

row,SMILES,"hERG current change (%, negative = inhibition) at 10uM [%]"
1,CCOc1ccc(C2=Nn3cnnc3SC2)cc1,-14.8
2,COc1ccc(S(=O)(=O)Cc2ccc(C(=O)NC3CC3)o2)cc1,-2.21
3,CCOC(=O)CC1=NN(c2ccccc2)C(=O)/C1=C\c1ccc(N(C)C)cc1,24.6
4,CCCCCC(=O)N1CCN(CCN=CC2=C(O)CC(c3ccc(OC)cc3)CC2=O)CC1 (centres unmarked),-74.1
5,O=C(COC(=O)c1ccncc1)Nc1cc(Cl)ccc1Cl,6.07
6,CCOC(=O)C1(Cc2ccccc2C(F)(F)F)CCN(C(C)CSC)CC1 (centres unmarked),-48.2
7,Cc1ccc(C)c(NC(=O)CSc2nc(=O)n(CCN3CCOCC3)c3c2CCCC3)c1,-24.2
8,Cc1ccc(C(=O)NCc2ccccc2F)cc1S(=O)(=O)N1CCCC1,4.12
9,CC(=O)N1CCN(c2ccc(NC(=O)c3cccc([N+](=O)[O-])c3)cc2)CC1,-3.59
10,COc1ccccc1C(=O)Nc1cc2c(cc1C(=O)O)OCCCO2,-2.13
11,CC12CCC(C(=O)Nc3ccc(Br)cn3)(OC1=O)C2(C)C (centres unmarked),7.13
12,O=c1[nH]c(=O)n(Cc2ccc(F)cc2)c(O)c1C=NCC1CCCO1 (centres unmarked),-13
13,O=C(O)C(=O)O.c1ccc(CCN(Cc2ccccc2)C2CCN(C3CCCC3)CC2)cc1,-77
14,CC(C)Oc1ccc(NC(N)=O)cc1,1.14
15,COc1ccc(-c2nc(N)n(S(=O)(=O)c3ccc(C)cc3)n2)cc1,39
16,O=C(CCCN1C(=O)/C(=C/c2ccccc2Cl)SC1=S)NNC(=O)c1ccncc1,2.34
17,O=C(O)C(Cc1ccccc1)N1C(=O)CCC1=O (centres unmarked),14.4
18,Cc1ccc(-c2ocnc2C(=O)N2CCOCC2)cc1,21.4
19,COc1cc2c(cc1NC(=O)C(C)OC(=O)/C=C/c1ccc(OC(F)F)cc1)oc1ccccc12 (centres unmarked),7.07
20,CC12CCC(C(=O)N(CC(O)CN3CCN(Cc4ccccc4)CC3)C1=O)C2(C)C.Cl (centres unmarked),-6.03
21,COc1cc(/C=C/C(=O)OCC(=O)NC2CCS(=O)(=O)C2)ccc1OC(F)F (centres unmarked),-14
22,COc1ccc(C(=O)N2CCC(C(=O)Nc3ccccc3OC)CC2)cc1,-34.6
